# In PubChem BioAssay (EPA / NIEHS):
# Activity calls are given as the source filed them. The calls were made as follows: active = hit-call score of the fitted dose curve at least 0.9, where 1 is the maximum; inactive = score below 0.9.
# Legend:
# Details in all cases: mRNA level, 48 h; actives raise or lower the signal
# [1] = read-out: Insulin Like Growth Factor 1 (IGF1), IGF1 (gene 3479); test: LTEA_HepaRG_IGF1: Life Technologies and Expression Analysis (LTEA) Assay for Insulin Like Growth Factor 1 (IGF1) using HepaRG (AID 2283506)
# Method in brief: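 Differentiated HepaRG cells in serum-free induction medium, exposed 48 h in duplicate to 8 half-log concentrations up to 100 uM in 0.5% DMSO. IGF1 mRNA by Fluidigm qRT-PCR, normalised to ACTB, GAPDH and POLR2A.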
# [2] = read-out: Intercellular Adhesion Molecule 1 (ICAM1), ICAM1 (gene 3383); test: LTEA_HepaRG_ICAM1: Life Technologies and Expression Analysis (LTEA) Assay for Intercellular Adhesion Molecule 1 (ICAM1) using HepaRG (AID 2283507)
# Method in brief: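 Gain or loss of transcript in HepaRG hepatic cells is quantified by qRT-PCR after 48 h chemical exposure (up to 100 uM, half-log steps), with DMSO as baseline.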
# [3] = read-out: Interleukin 6 (IL6), IL6 (gene 3569); test: LTEA_HepaRG_IL6: Life Technologies and Expression Analysis (LTEA) Assay for Interleukin 6 (IL6) using HepaRG (AID 2283509)
# Method in brief: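 HepaRG, ~100,000 cells/well, 48 h pre-culture; serum-free induction medium; cmpd 8-pt half-log from 100 uM, 0.5% DMSO, duplicate, 48 h. Lysis in RLT, TaqMan qRT-PCR; gain or loss vs DMSO.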
# [4] = read-out: Interleukin 6 Receptor (IL6R), IL6R (gene 3570); test: LTEA_HepaRG_IL6R: Life Technologies and Expression Analysis (LTEA) Assay for Interleukin 6 Receptor (IL6R) using HepaRG (AID 2283510);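 as to AC50: TaqMan qRT-PCR signal normalized to ACTB GAPDH and POLR2A housekeeping genes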
# Method in brief: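 Differentiated HepaRG cells, plated 48 h, then exposed in duplicate for 48 h in serum-free induction medium to 8 half-log concentrations (top 100 uM, 0.5% DMSO). IL6R mRNA measured by TaqMan qRT-PCR, normalized to ACTB/GAPDH/POLR2A; bidirectional fit vs DMSO.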
# [5] = read-out: Potassium channel subfamily K member 1 (KCNK1), KCNK1 (gene 3775); test: LTEA_HepaRG_KCNK1: Life Technologies and Expression Analysis (LTEA) Assay for Potassium channel subfamily K member 1 (KCNK1) using HepaRG (AID 2283511)
# Method in brief: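 Gain or loss of KCNK1 mRNA is the read-out, quantified by qRT-PCR against three housekeeping genes after 48 h chemical treatment of human HepaRG liver cells. Concentrations ran from 100 uM downward in half-log steps, vehicle 0.5% DMSO.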
# [6] = read-out: Keratin 19 (KRT19), KRT19 (gene 3880); test: LTEA_HepaRG_KRT19: Life Technologies and Expression Analysis (LTEA) Assay for Keratin 19 (KRT19) using HepaRG (AID 2283512)
# Method in brief: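 Gene-expression endpoint in the human liver line HepaRG after 48 h exposure to up to 100 uM test chemical with 0.5% DMSO vehicle; KRT19 mRNA by qRT-PCR, analyzed bidirectionally versus DMSO.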
# [7] = read-out: JUN Transcription Factor, JUN (gene 3725); test: LTEA_HepaRG_JUN: Life Technologies and Expression Analysis (LTEA) Assay for JUN Transcription Factor using HepaRG (AID 2283513)
# Method in brief: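 HepaRG cells, 48 h post-plating, exposed 48 h in serum-free induction medium to 8-point half-log series (top 100 uM, 0.5% DMSO), duplicate; mRNA by qRT-PCR (TaqMan, Fluidigm), normalized to ACTB/GAPDH/POLR2A; bidirectional fit vs DMSO.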
# [8] = read-out: Lipase C (LIPC), LIPC (gene 3990); test: LTEA_HepaRG_LIPC: Life Technologies and Expression Analysis (LTEA) Assay for Lipase C (LIPC) using HepaRG (AID 2283514)
# Method in brief: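 Read-out is LIPC transcript level by TaqMan qRT-PCR, normalized to three housekeeping genes, after 48 h chemical treatment of human HepaRG liver cells. Curves span eight concentrations topping at 100 uM; activity in either direction scored relative to 0.5% DMSO.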
# [9] = read-out: Lipoprotein lipase (LPL), LPL (gene 4023); test: LTEA_HepaRG_LPL: Life Technologies and Expression Analysis (LTEA) Assay for Lipoprotein lipase (LPL) using HepaRG (AID 2283515)
# Method in brief: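 Read-out is LPL transcript level by qRT-PCR, normalized to three housekeeping genes and fitted bidirectionally against the DMSO control. Human HepaRG cells received chemicals for 48 h at up to 100 uM.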
# [10] = read-out: MicroRNA 122 (MIR122), gene 406906; test: LTEA_HepaRG_MIR122: Life Technologies and Expression Analysis (LTEA) Assay for MicroRNA 122 (MIR122) using HepaRG (AID 2283516); also: the transcript read is the microRNA miR-122
# Method in brief: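 Differentiated human HepaRG cells in serum-free induction medium exposed 48 h to 8 half-log concentrations from 100 uM in 0.5% DMSO, duplicate. MIR122 quantified by Fluidigm TaqMan qRT-PCR, normalised to ACTB, GAPDH, POLR2A; fold change fitted bidirectionally versus DMSO.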
# [11] = read-out: matrix metalloproteinase-3 (MMP3), MMP3 (gene 4314); test: LTEA_HepaRG_MMP3: Life Technologies and Expression Analysis (LTEA) Assay for matrix metalloproteinase-3 (MMP3) using HepaRG (AID 2283519)
# Method in brief: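 HepaRG, human; 48 h dosing, 8 conc. (max 100 uM, half-log), duplicate, 0.5% DMSO. Readout: MMP3 transcript by Fluidigm TaqMan qRT-PCR, ACTB/GAPDH/POLR2A-normalised. Gain or loss fitted vs DMSO.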
# [12] = read-out: Paternally Expressed 10 (PEG10), PEG10 (gene 23089); test: LTEA_HepaRG_PEG10: Life Technologies and Expression Analysis (LTEA) Assay for Paternally Expressed 10 (PEG10) using HepaRG (AID 2283520)
# Method in brief: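 Differentiated HepaRG cells exposed 48 h in serum-free induction medium to eight half-log concentrations topping at 100 uM, 0.5% DMSO, in duplicate. PEG10 mRNA quantified by TaqMan qRT-PCR, normalized to ACTB, GAPDH and POLR2A; bidirectional fit versus DMSO.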
# [13] = read-out: Protein phosphatase 2A (PPP2R4), PTPA (gene 5524); test: LTEA_HepaRG_PPP2R4: Life Technologies and Expression Analysis (LTEA) Assay for Protein phosphatase 2A (PPP2R4) using HepaRG (AID 2283522)
# Method in brief: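 Differentiated human HepaRG cells in serum-free induction medium were exposed 48 h to 8 concentrations (top 100 µM, half-log steps, duplicate) in 0.5% DMSO. PPP2R4 mRNA was measured by TaqMan qRT-PCR, normalised to ACTB, GAPDH and POLR2A, and fitted bidirectionally versus DMSO.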
# [14] = read-out: Phosphatase and tensin (PTEN), PTEN (gene 5728); test: LTEA_HepaRG_PTEN: Life Technologies and Expression Analysis (LTEA) Assay for Phosphatase and tensin (PTEN) using HepaRG (AID 2283523)
# Method in brief: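 Read-out is PTEN transcript level by multiplexed TaqMan qRT-PCR after 48 h chemical treatment of human HepaRG cultures in serum-free induction medium. Concentrations spanned 100 uM downward in half-log steps, 0.5% DMSO throughout; activity fitted in both directions against vehicle.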
# [15] = read-out: solute carrier (SLC22A1), SLC22A1 (gene 6580); test: LTEA_HepaRG_SLC22A1: Life Technologies and Expression Analysis (LTEA) Assay for solute carrier (SLC22A1) using HepaRG (AID 2283524)
# Method in brief: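 HepaRG (human liver line), 48 h dosing in serum-free induction medium; 8 conc., half-log down from 100 uM, 0.5% DMSO vehicle, duplicates. Endpoint: SLC22A1 mRNA, qRT-PCR, housekeeping-normalized; gain/loss fit vs DMSO.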
# [16] = read-out: Pyruvate Dehydrogenase Kinase 4 (PDK4), PDK4 (gene 5166); test: LTEA_HepaRG_PDK4: Life Technologies and Expression Analysis (LTEA) Assay for Pyruvate Dehydrogenase Kinase 4 (PDK4) using HepaRG (AID 2283525)
# Method in brief: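 In this multiplexed human HepaRG expression assay, cells are treated 48 h with test chemicals across an eight-point range starting at 100 uM. PDK4 mRNA changes, normalized to ACTB/GAPDH/POLR2A, are fitted in both directions relative to vehicle.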
# MYC, MYC (gene 4609) = test: LTEA_HepaRG_MYC: Life Technologies and Expression Analysis (LTEA) Assay for MYC using HepaRG (AID 2283518)
# Method in brief: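 Cells are thawed, plated and cultured 48 h, then treated for 48 h with test chemicals (eight half-log concentrations from 100 uM, 0.5% DMSO vehicle). RNA is isolated and MYC expression quantified by qRT-PCR against three housekeeping genes.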
# [17] = read-out: Nuclear factor NF-kappa-B p105 subunit (Homo sapiens) (UniProt P19838); test: LTEA_HepaRG_NFKB1: Life Technologies and Expression Analysis (LTEA) Assay for Nuclear Factor Kappa B Subunit 1 (NFKB1) using HepaRG (AID 2283521)
# Method in brief: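 HepaRG, 48 h exposure; 8-pt half-log series from 100 uM in 0.5% DMSO; duplicates. Readout: NFKB1 mRNA by qRT-PCR (Fluidigm arrays), housekeeping-normalized. Gain/loss fit vs DMSO baseline.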
# [18] = read-out: matrix metalloproteinase-10 (MMP10), MMP10 (gene 4319); test: LTEA_HepaRG_MMP10: Life Technologies and Expression Analysis (LTEA) Assay for matrix metalloproteinase-10 (MMP10) using HepaRG (AID 2283517)
# Method in brief: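 Gain or loss of MMP10 mRNA is fitted relative to the 0.5% DMSO vehicle. The human hepatic line HepaRG receives a 48-hour serum-free exposure, in duplicate, with a maximum concentration of 100 uM.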
# Sequence of Nuclear factor NF-kappa-B p105 subunit (Homo sapiens) (P19838 whole entry, looked up): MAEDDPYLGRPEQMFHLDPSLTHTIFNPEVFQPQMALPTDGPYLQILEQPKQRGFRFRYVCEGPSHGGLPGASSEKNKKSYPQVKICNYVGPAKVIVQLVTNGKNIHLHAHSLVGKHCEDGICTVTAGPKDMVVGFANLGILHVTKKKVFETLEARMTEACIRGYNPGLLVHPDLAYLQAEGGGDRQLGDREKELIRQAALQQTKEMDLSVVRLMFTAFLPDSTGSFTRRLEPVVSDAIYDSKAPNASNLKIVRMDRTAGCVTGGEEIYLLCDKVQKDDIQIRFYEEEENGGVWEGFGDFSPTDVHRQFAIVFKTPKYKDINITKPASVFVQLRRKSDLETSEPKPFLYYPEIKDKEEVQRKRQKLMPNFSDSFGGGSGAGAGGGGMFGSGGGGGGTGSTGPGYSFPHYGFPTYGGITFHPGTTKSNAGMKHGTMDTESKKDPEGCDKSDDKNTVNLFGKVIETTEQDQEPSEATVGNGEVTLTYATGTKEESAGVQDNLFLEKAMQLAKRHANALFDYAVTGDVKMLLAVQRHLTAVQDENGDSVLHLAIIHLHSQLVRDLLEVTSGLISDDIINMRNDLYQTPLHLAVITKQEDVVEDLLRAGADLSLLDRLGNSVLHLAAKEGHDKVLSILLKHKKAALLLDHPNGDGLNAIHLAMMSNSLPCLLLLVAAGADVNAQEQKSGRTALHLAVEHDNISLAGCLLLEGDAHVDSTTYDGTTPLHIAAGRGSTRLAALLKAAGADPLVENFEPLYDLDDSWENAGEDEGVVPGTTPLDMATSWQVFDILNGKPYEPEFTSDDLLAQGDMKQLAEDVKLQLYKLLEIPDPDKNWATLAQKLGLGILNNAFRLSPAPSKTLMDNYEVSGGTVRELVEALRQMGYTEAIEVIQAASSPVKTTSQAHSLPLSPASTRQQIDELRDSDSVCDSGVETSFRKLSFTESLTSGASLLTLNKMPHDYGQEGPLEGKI
compound,measurement,setting,value
O=P(OCCCl)(OCCCl)OCCCl,outcome,[1],inactive
same,outcome,[2],inactive
same,outcome,[3],inactive
same,outcome,[4],inactive
same,outcome,[5],inactive
same,outcome,[6],inactive
same,outcome,[7],inactive
same,outcome,[8],inactive
same,outcome,[9],inactive
same,outcome,[10],inactive
same,AC50,[11],67.3 µM (active)
same,outcome,[12],inactive
same,AC50,[13],50 µM (active)
same,outcome,[14],inactive
same,outcome,[15],inactive
same,outcome,[16],inactive
OCCCl,outcome,[1],inactive
same,outcome,[2],inactive
same,outcome,[3],inactive
same,outcome,[4],inactive
same,outcome,[5],inactive
same,outcome,[6],inactive
same,outcome,[7],inactive
same,outcome,[8],inactive
same,outcome,[9],inactive
same,outcome,[10],inactive
same,outcome,"MYC, MYC (gene 4609)",inactive
same,outcome,[11],inactive
same,outcome,[12],inactive
same,outcome,[13],inactive
same,outcome,[14],inactive
same,outcome,[15],inactive
same,outcome,[16],inactive
ClC1=C(Cl)[C@]2(Cl)[C@H]3[C@H]([C@@H]4C=C[C@H]3C4)[C@@]1(Cl)C2(Cl)Cl,outcome,[1],inactive
same,outcome,[2],inactive
same,outcome,[3],inactive
same,outcome,[4],inactive
same,outcome,[5],inactive
same,outcome,[6],inactive
same,outcome,[7],inactive
same,outcome,[8],inactive
same,outcome,[9],inactive
same,outcome,[10],inactive
same,outcome,[11],inactive
same,outcome,[12],inactive
same,outcome,[13],inactive
same,outcome,[14],inactive
same,AC50,[15],9.92 µM (active)
same,outcome,[16],inactive
CC(C)(O)c1cnn2c(-c3ccc(F)c(-c4c(F)cccc4C#N)c3)cnc2n1,AC50,[1],1.35 µM (active)
same,outcome,[2],inactive
same,outcome,[3],inactive
same,outcome,[4],inactive
same,outcome,[5],inactive
same,outcome,[6],inactive
same,outcome,[7],inactive
same,AC50,[8],2.9 µM (active)
same,outcome,[9],inactive
same,AC50,[10],13.1 µM (active)
same,outcome,[11],inactive
same,outcome,[12],inactive
same,outcome,[17],inactive
same,outcome,[13],inactive
same,outcome,[14],inactive
same,AC50,[15],9.92 µM (active)
same,outcome,[16],inactive
CCNS(=O)(=O)C(F)(F)C(F)(F)C(F)(F)C(F)(F)C(F)(F)C(F)(F)C(F)(F)C(F)(F)F,AC50,[1],48.2 µM (active)
same,outcome,[2],inactive
same,outcome,[3],inactive
same,outcome,[4],inactive
same,outcome,[5],inactive
same,AC50,[6],48.2 µM (active)
same,outcome,[7],inactive
same,outcome,[8],inactive
same,outcome,[9],inactive
same,AC50,[10],48.2 µM (active)
same,outcome,[18],inactive
same,outcome,[11],inactive
same,AC50,[12],15.5 µM (active)
same,outcome,[14],inactive
same,AC50,[15],40.5 µM (active)
same,AC50,[16],30.4 µM (active)
O=C(O)C1C2CCC(O2)C1C(=O)O (centres undefined),AC50,[1],73.6 µM (active)
same,outcome,[2],inactive
same,AC50,[3],16.5 µM (active)
same,AC50,[4],26.4 µM (active)
same,outcome,[5],inactive
same,AC50,[6],50 µM (active)
same,AC50,[7],24.7 µM (active)
same,AC50,[8],82.6 µM (active)
same,outcome,[9],inactive
same,AC50,[10],74.4 µM (active)
same,outcome,"MYC, MYC (gene 4609)",inactive
same,AC50,[11],27.7 µM (active)
same,AC50,[12],85.7 µM (active)
same,outcome,[13],inactive
same,outcome,[14],inactive
same,AC50,[15],70.7 µM (active)
same,outcome,[16],inactive
